# Measured values from PMC5540273 (PLoS ONE, 2017).
# Tests used:
# Conditions in all cases: concentration: 1 μM, replicates: in singlicate; n = 1
# PFTAIRE2 = test system: PFTAIRE2
# PFTK1 = test system: T1, PFTK1
# T1 construct: gene CDK14
# PHKG1 = test system: PHKG1
# PHKG2 = test system: PHKG2
# PIK3C2B = test system: PIK3C2B
# PIK3C2G = test system: PIK3C2G
# PIK3CA = test system: PIK3CA
# PIK3CB = test system: PIK3CB
# PIK3CD = test system: PIK3CD
# PIK3CG = test system: PIK3CG
# PIK4CB = test system: T2, PIK4CB
# T2 construct: gene PI4KB
# PIKFYVE = test system: PIKFYVE
# PIM1 = test system: PIM1
# PIM2 = test system: PIM2
# PIM3 = test system: PIM3
# PIP5K1A = test system: PIP5K1A
# PIP5K1C = test system: PIP5K1C
# PIP5K2B = test system: PIP5K2B
# PIP5K2C = test system: T3, PIP5K2C
# T3 construct: gene PIP4K2C
# PKAC-alpha = test system: T4, PKAC-alpha
# T4 construct: gene PRKACA
# 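Also: KINOMEscan kinase panel screen.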
SMILES,%Inh (PFTAIRE2),%Inh (PFTK1),%Inh (PHKG1),%Inh (PHKG2),%Inh (PIK3C2B),%Inh (PIK3C2G),%Inh (PIK3CA),%Inh (PIK3CB),%Inh (PIK3CD),%Inh (PIK3CG),%Inh (PIK4CB),%Inh (PIKFYVE),%Inh (PIM1),%Inh (PIM2),%Inh (PIM3),%Inh (PIP5K1A),%Inh (PIP5K1C),%Inh (PIP5K2B),%Inh (PIP5K2C),%Inh (PKAC-alpha)
Cc1cccc2c(-c3ccncn3)c(-c3ccc(F)cc3)nn12 [GW515532],9%,8%,0%,0%,0%,0%,0%,0%,5%,0%,0%,22%,20%,0%,0%,4%,31%,0%,0%,7%
CC(=O)c1cccc(NC(=O)NC2CCN(c3ccnc(Nc4ccc(F)cc4)n3)C2)c1 (centres unmarked) [GSK1379710],26%,14%,0%,1%,0%,0%,0%,0%,24%,7%,31%,25%,18%,0%,4%,36%,50%,8%,22%,0%
COC(=O)C(NC(=O)NC1CCN(c2ccnc(Nc3ccc(F)cc3)n2)C1)c1ccccc1 (centres unmarked) [GSK1379712],14%,17%,0%,0%,14%,0%,1%,5%,23%,9%,16%,28%,0%,0%,0%,9%,41%,17%,29%,0%
COc1ccc(Nc2nccc(NCCNC(=O)Nc3cc(C)ccc3C)n2)cc1 [GSK1379899],9%,32%,0%,0%,90%,0%,86%,0%,0%,68%,0%,0%,0%,0%,0%,0%,18%,6%,39%,0%
Cc1c(Cn2c3ccccc3n3c(=O)cc(N4CCOCC4)nc23)cccc1C(F)(F)F [GSK2306394],14%,21%,12%,18%,9%,3%,1%,98.4%,52%,0%,90.3%,0%,6%,0%,0%,0%,8%,20%,0%,0%
Nc1cccc(-c2ccc3c(N)n[nH]c3c2)n1 [GSK2192730],20%,0%,0%,6%,5%,0%,18%,0%,0%,15%,30%,0%,26%,0%,13%,39%,0%,4%,0%,0%
CNc1cc(-c2ccc3c(N)n[nH]c3c2)nc(N)n1 [GSK2224810],0%,18%,0%,18%,0%,0%,0%,9%,1%,5%,11%,0%,15%,0%,0%,18%,45%,5%,27%,8%
CNC(=O)c1ccc(C)c(-n2c(C)cc(OCc3ccc(F)cc3F)c(Br)c2=O)c1,0%,8%,5%,0%,0%,0%,0%,0%,0%,0%,0%,40%,0%,0%,0%,0%,1%,0%,0%,0%
CCn1c(-c2ccccc2)nc2cnccc21 [SB-733416],0%,27%,0%,0%,0%,0%,0%,0%,13%,0%,0%,40%,0%,0%,0%,5%,21%,0%,13%,0%
CC(C)c1cc(-c2ccc3c(N)n[nH]c3c2)nc(N)n1 [GSK2250882],26%,4%,1%,5%,0%,0%,0%,0%,0%,5%,0%,0%,20%,0%,15%,26%,49%,36%,2%,0%
CC(=O)c1c(C)c2cnc(Nc3ccn(C)n3)nc2n(C2CCCC2)c1=O,0%,0%,0%,2%,0%,0%,0%,0%,18%,61%,0%,9%,0%,0%,0%,0%,1%,0%,91.9%,0%
CNc1nc(-c2ccc3c(N)n[nH]c3c2)cc(N2C[C@@H](C(=O)NC3CCCCC3)OC[C@H]2C)n1 [GSK2375584],13%,25%,3%,13%,0%,0%,4%,34%,0%,9%,0%,0%,11%,0%,0%,34%,54%,21%,27%,5%
CCc1ccc(-c2ccc3c(c2)-c2n[nH]cc2S(=O)(=O)N3C)cc1,0%,0%,0%,0%,0%,0%,0%,0%,0%,0%,0%,100%,0%,0%,18%,0%,45%,0%,16%,0%
Cc1ccc(NC(=O)Nc2ccccc2F)cc1-c1ccc(C(=O)Nc2ccncc2)cc1 [GSK1398477],28%,25%,23%,4%,0%,0%,0%,0%,0%,0%,0%,0%,6%,0%,0%,0%,0%,0%,0%,46%
COc1ccc(CSc2nnc(-c3ccc4ncsc4c3)o2)cc1C(F)(F)F,0%,0%,0%,15%,0%,0%,0%,12%,0%,5%,0%,0%,1%,0%,10%,0%,11%,17%,11%,0%
NS(=O)(=O)c1cccc(N/C=C2\C(=O)Nc3ccc(S(=O)(=O)Cc4c(Cl)cccc4Cl)cc32)c1 [GSK398099],26%,5%,0%,0%,4%,0%,16%,0%,0%,41%,87%,0%,0%,0%,0%,0%,0%,0%,1%,0%
COc1ccc(Nc2nccc(N3CCC(NC(=O)C(C)c4ccc(Cl)cc4)CC3)n2)cc1 (centres unmarked) [GSK1379812],8%,5%,0%,16%,15%,0%,21%,22%,0%,12%,11%,0%,0%,0%,2%,0%,29%,63%,9%,17%
COc1cccc(CNC(=O)NC2CCN(c3ccnc(Nc4ccc(F)cc4)n3)C2)c1 (centres unmarked) [GSK1379723],7%,0%,0%,26%,0%,0%,0%,0%,2%,0%,11%,9%,15%,0%,0%,0%,11%,8%,26%,0%
Cc1ccc(NC(=O)Nc2ccc(Cl)c(C(F)(F)F)c2)cc1-c1ccc(C(=O)Nc2ccncc2)cc1 [GSK1398470],21%,0%,23%,4%,0%,2%,9%,0%,0%,10%,0%,0%,23%,1%,21%,0%,23%,0%,8%,15%
